Autofluor counter: flagged as autofluorescent in microsphere protease counterscreen | compound autofluorescence counterscreen, microsphere flow cytometry; active compounds read high | fluorescence intensity (test concentration not listed) | 360,000 compounds, 3.1% hits | AID 624483; in the data active means fluorescence intensity above about 16000; inconclusive means no clear call, values can overlap the other calls
BoNT A protease: BoNT/A light chain protease inhibitors, primary screen, biochemical, flow cytometry, MLPCN library | Botulinum neurotoxin type A light chain protease (Clostridium botulinum A str. ATCC 3502) | multiplex microsphere protease substrate cleavage | inhibition, % at 10 µM | 360,000 compounds, 0.17% hits; further: plate controls were buffer without enzyme for full effect and enzyme alone for no effect
BoNT-F LC inh: BoNT/F light chain protease inhibitors, primary screen, biochemical, flow cytometry, MLPCN library. Botulinum neurotoxin type F light chain protease (Clostridium botulinum). Multiplex microsphere protease cleavage assay. inhibition, % at 10 µM. 360,000 compounds, 0.22% hits; in the data active means inhibition above about 35%, passing the limit was not always enough; inconclusive means no clear call, values can overlap the other calls; further: plate controls were buffer without enzyme for full effect and enzyme alone for no effect
Anthrax LF inh2: Bacillus anthracis LF protease inhibitors, primary screen, biochemical, multiplex microsphere, MLPCN library; multiplex microsphere protease cleavage assay; inhibition, % at 10 µM; AID 588501, 2011; 360,000 compounds, 0.12% hits; further: plate controls were buffer without enzyme for full effect and enzyme alone for no effect
Target sequence (P15917 whole entry, looked up): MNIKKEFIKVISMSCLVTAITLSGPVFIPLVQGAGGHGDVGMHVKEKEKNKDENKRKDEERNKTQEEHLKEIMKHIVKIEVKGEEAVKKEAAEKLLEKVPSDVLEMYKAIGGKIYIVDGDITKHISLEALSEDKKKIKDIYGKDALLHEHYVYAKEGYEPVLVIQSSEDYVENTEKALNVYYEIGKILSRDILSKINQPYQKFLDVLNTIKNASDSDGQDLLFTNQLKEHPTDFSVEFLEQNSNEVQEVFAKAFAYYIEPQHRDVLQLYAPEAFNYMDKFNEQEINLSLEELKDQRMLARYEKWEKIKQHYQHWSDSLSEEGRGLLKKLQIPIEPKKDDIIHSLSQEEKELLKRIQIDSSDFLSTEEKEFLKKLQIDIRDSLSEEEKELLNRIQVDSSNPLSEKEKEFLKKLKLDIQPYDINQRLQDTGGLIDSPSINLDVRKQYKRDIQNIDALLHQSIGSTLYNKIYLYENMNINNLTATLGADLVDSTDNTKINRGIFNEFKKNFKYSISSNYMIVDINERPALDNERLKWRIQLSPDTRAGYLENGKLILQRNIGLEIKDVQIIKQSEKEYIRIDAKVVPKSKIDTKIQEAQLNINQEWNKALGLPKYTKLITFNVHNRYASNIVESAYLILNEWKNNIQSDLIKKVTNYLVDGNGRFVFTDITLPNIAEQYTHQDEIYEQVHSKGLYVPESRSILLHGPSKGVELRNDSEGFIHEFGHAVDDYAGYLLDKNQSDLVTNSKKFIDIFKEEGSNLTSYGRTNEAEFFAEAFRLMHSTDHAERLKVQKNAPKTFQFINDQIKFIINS
Active calls of the source: *; ? = inconclusive. Sampled rows, rich in hits. Any-hit rate of the full collection: about 3.5%. Unless noted, no stated cut-off is given here; in the data, active means inhibition above about 30%; inconclusive means no clear call, values can overlap the other calls; inactive means below that.

SMILES	Autofluor counter	BoNT A protease	BoNT-F LC inh	Anthrax LF inh2
CS(=O)(=O)NCCCNc1ccc(Cl)cc1[N+](=O)[O-]	22714*	1.1	1.0	1.3
CCC(Oc1ccc(C)c(C)c1)C(=O)O (stereo not drawn)	16400*	-0.2	-1.1	4.2
CSc1ccc(C2=CC(=O)C[C@H](c3ccc(Cl)cc3)C2)cc1	4250	0.6	-3.6	-2.7
O=C(Nc1cccc(-c2cn3cccnc3n2)c1)c1ccc(Br)o1	22911*	?	1.1	-4.3
COc1ccc(OCC(=O)N2CCN(C(=O)c3cccc4ccccc34)CC2)cc1	21547*	3.4	4.8	0.8
Cc1ccc(OCC(O)Cn2c(N3CCCCC3)nc3c2c(=O)[nH]c(=O)n3C)cc1C (stereo not drawn)	3418	-0.1	-3.4	6.9
CCOC(=O)C(CC)n1cnc2c(nnn2-c2ccc(OC)cc2)c1=O (stereo not drawn)	17635*	7.0	7.4	-10.0
CCN(CC)C(=O)c1sc2nc(-c3cccs3)cc(-c3cccs3)c2c1N	4184	11.2	-6.4	2.1
CC(C)OCc1ccc(C(=O)N2CCN(CC(=O)N3CCCC3)CC2)cc1	5204	1.3	-3.5	-0.1
CCOCCCn1c(=O)c2ccccc2n2c(=S)[nH]nc12	3785	-2.1	18.2	-8.9
CCN(CC)c1ccc(O)c(C=Nc2ccc(C)c(C)c2)c1	2838	50.4*	6.7	23.0
Cc1scc(C(=O)NNC(=S)NC(C)c2ccccc2)c1C (stereo not drawn)	2150	0.0	-2.3	0.7
CCCCNc1oc(-c2cccs2)nc1S(=O)(=O)c1ccccc1	22130*	4.4	5.0	0.4
CCOC(=O)N1CCN(S(=O)(=O)c2ccc(F)c(C(=O)Nc3cccc(Cl)c3C)c2)CC1	2639	-0.6	-11.0	-4.1
CCOC(=O)CSc1nc(C)c(C(C)=O)cc1C#N	23558*	-2.6	-2.4	-1.2
Cc1cccc2c1OCC/C2=N\NC(=O)COc1ccccc1	20669*	-1.7	-1.1	-0.1
CCCS(=O)(=O)N1CCCC(C(=O)NCC(OC)OC)C1 (stereo not drawn)	7645	0.5	-0.4	-0.9
COc1cccc(-n2nnc3c(=O)n(Cc4cccc(C)c4)cnc32)c1	5511	-0.1	-2.4	-6.7
CCC(=O)c1ccccc1OCCCN1C(=O)NC(C)(C)C1=O	7815	0.5	1.0	4.5
C=CCNC(=S)NNC(=O)c1ccco1	4304	-0.5	-1.5	-5.4
CCCOC(=S)N/C(=N\S(=O)(=O)c1ccccc1)c1ccccc1	23253*	-0.6	-0.5	-3.2
COc1cccc(S(=O)(=O)Nc2ccc3sc(C)nc3c2)c1	16651*	-0.2	-3.2	-3.0
CCCn1nnnc1COc1ccc(C(N)=O)cc1	3479	-1.7	13.1	2.2
COc1ccc(NS(=O)(=O)c2cn(C)cn2)c(OC)c1	4142	0.3	2.9	-2.5
CCOc1ccc(N(CC(=O)N/N=C/c2cccnc2)S(C)(=O)=O)cc1	2452	0.6	0.7	0.7
SMILES	Autofluor counter	BoNT A protease	BoNT-F LC inh	Anthrax LF inh2
Cc1ccc(Nc2nc(-c3ccc(S(=O)(=O)N4CCCC4)cc3)cs2)cc1C	25361*	-4.4	-8.8	-4.6
COc1ccc(C(CNC(=O)c2cc(C)oc2C)N2CCOCC2)cc1 (stereo not drawn)	16136*	1.3	6.2	0.7
CN1CCN(c2nc(N(C)C)oc(=O)c2C#N)CC1	22716*	-0.6	1.1	-1.0
COc1ccc(N/C=C2/CCCCC2=O)cc1	21936*	0.1	-3.7	-0.9
Cc1ccc(NC(=O)CSc2nc(-c3ccco3)cc(C(F)(F)F)n2)cc1C	17763*	-4.1	-9.7	0.5
Oc1ccc(Cl)cc1C=Nc1ccccc1Br	2081	0.1	-1.1	0.6
C=CCn1c(SCC(=O)Nc2ccc(C(=O)OCC)cc2)nnc1-c1cccs1	3726	-1.0	5.8	1.9
C=CCC1(CC=C)CCCN1C(=O)C1CCC(=O)N(CCc2ccc(OC)cc2)C1 (stereo not drawn)	6567	0.4	3.4	3.7
O=C(O)c1ccc(N2C(=O)CC(N3CCN(c4ccc(Cl)cc4)CC3)C2=O)cc1 (stereo not drawn)	3771	0.1	?	-8.6
CC(C)NC(=O)C1CCN(C(=O)C(C(=O)c2ccccc2)n2cc(Cl)ccc2=O)CC1 (stereo not drawn)	23513*	-0.5	-2.6	-0.4
COC(=O)[C@H](Cc1ccccc1)NC(=O)Nc1ccc(C)cc1	4142	-0.8	-1.9	-7.7
COc1ccc(C2C(C(=O)N3CCOCC3)=C(C)NC3=C2C(=O)CC(C)(C)C3)cc1O (stereo not drawn)	23700*	-1.0	-4.0	-1.6
Cc1ccc(C)c(S(=O)(=O)C(C#N)c2nc3ccccc3nc2N2CCCC2)c1 (stereo not drawn)	20606*	3.3	7.7	-13.9
COc1ccc(-c2nc3ccc(C(=O)NCC(OC)OC)cc3nc2-c2ccc(OC)c(OC)c2)cc1OC	3509	2.0	-1.5	4.9
O=C(C1COc2ccccc2O1)N1CCCC1 (stereo not drawn)	20678*	?	-3.8	-1.0
CCC1(C)Cc2c(C#N)c(N)sc(=S)c2CO1 (stereo not drawn)	4428	75.0*	24.3	41.4*
CC(=O)O/N=C/c1c(N2CCOCC2)n(C)c2ccccc12	23889*	-2.0	-1.0	-6.1
COc1ccc(C(CNC(=O)c2ccc(Cl)c(S(=O)(=O)N3CCCC3)c2)N2CCCC2)cc1 (stereo not drawn)	30581*	-9.6	25.5	-1.8
O=C(c1cccc(Br)c1)N1CCCC1	23116*	?	1.2	-0.5
Cn1c(SCC(=O)c2ccccc2)nnc1-c1ccc(O)cc1	20320*	1.2	3.4	1.2
CC1=C(C(=O)N2CCOCC2)CC(CC(=O)NCc2ccco2)C(=O)N1CCC1=CCCCC1 (stereo not drawn)	3613	-0.3	-1.2	-3.6
O=C(CN1CCOCC1)Nc1ccc(-c2nc3ccccc3[nH]2)cc1	23886*	-1.6	-5.4	0.3
O=C(NC1CCCC1)c1ccc(CS(=O)(=O)Cc2ccccc2F)o1	5803	0.0	0.5	-2.3
O=C1c2ccccc2C(=O)N1CCCc1nc(-c2ccccn2)no1	4378	0.0	-6.6	-2.6
O=C(Nc1cnccn1)c1ccncc1	24053*	-2.9	-4.4	-7.2
SMILES	Autofluor counter	BoNT A protease	BoNT-F LC inh	Anthrax LF inh2
O=C1CCCC(O)=C1C1C2=C(CCCC2=O)Oc2ccccc21 (stereo not drawn)	21293*	?	4.7	-1.0
Cc1nc(N)ncc1CCC1OCCO1	3664	-0.1	-0.2	-7.0
CCOc1ccc(CN2CCSCC2)cc1	3063	-1.3	-2.4	3.9
COc1cc2nc(C3CC3)n(NC(=O)c3ccc(Cl)cc3)c(=O)c2cc1OC	10786	0.9	17.4	-4.6
COC(=O)c1ccc(OCC(=O)c2ccccc2OC)cc1	20757*	?	4.9	-7.3
O=C(CCCOc1ccccc1)N1CCN(C(=O)c2ccco2)CC1	23020*	0.2	0.3	0.7
CCN(CC)c1ccc(/C=C(/C#N)c2nc3ccc(C)cc3[nH]2)c(OC(C)C)c1	27707*	-2.7	64.2*	-3.9
